# Assay results published in PubChem BioAssay AID624416 (The Scripps Research Institute Molecular Screening Center, 2012).
# Screen size: about 360,000 compounds; about 1,500 (0.42%) were called active. Only a selection was taken, and actives are over-represented in it overall. A number with no mark means an inactive call. Rule as the data show it: active = inhibition above about 8.5%; inactive = the rest.
# Tested on: HIV-1 gp120 / PG9 antibody interaction
# Experiment: binders of HIV-1 gp120 antibody PG9, primary screen, biochemical, TR-FRET (AID 624416)
# Conditions: TR-FRET gp120-PG9 antibody binding; at 6.7 µM; stronger effect = higher value
row,Structure (SMILES),inhibition
1,COc1cccc(CNC(=O)[C@H]2CCCN2C(=O)[C@H]2CCCN2C(=O)c2cc(F)cc(F)c2)c1,-0.29%
2,C[C@H]1CN([C@@H](C)CO)C(=O)CCCn2nncc2CO[C@@H]1CN(C)C(=O)Nc1ccc(N2CCN(C)CC2)cc1,-0.47%
3,COC(=O)N1Cc2ccnnc2CC1c1ccccc1Br (stereo not given),-0.32%
4,Cc1cc(Br)ccc1NC(=O)c1cnc(N2CCN(c3ccccn3)CC2)c2ccccc12,-0.94%
5,O=C1C(=O)N(CCN2CCOCC2)C(c2ccccn2)/C1=C(/O)c1ccc(Cl)cc1 (stereo not given),0.67%
6,CC(=O)C1=C(C)N(Cc2ccc(Cl)cc2)C(=S)NC1c1ccc(F)cc1 (stereo not given),-2.38%
7,O=C(C(=O)N1CCC(CNC(=O)c2cccnc2Cl)CC1)c1cccs1,-0.43%
8,C[C@@H](CN1C2=NC[C@@H](Cc3ccccc3)N2C[C@H]1Cc1ccc(O)cc1)NC(=O)CCC1CCCCC1,-0.86%
9,Cc1nc(NC(=O)C(C)(C)C)sc1[N+](=O)[O-],-0.45%
10,Cc1cc(C#N)c(SCC(N)=O)nc1-c1ccc(F)cc1,-0.54%
11,CCOC(=O)Cn1c2c(n(-c3ccc(F)cc3)c1=O)C=C(c1ccccc1)[C@@H](C)C(C(=O)N(C)C1CCCCC1)=C2,1.82%
12,CCOc1cc2ccccc2cc1C(=O)Nc1ccccn1,12.2% (active)
13,CC(=O)Nc1ccc(Nc2nc3c(S(=O)(=O)c4ccc(C)c(C)c4)nnn3c3ccccc23)cc1,1.78%
14,CCCCCCCCN1C(=O)[C@@H](CC(=O)NCc2ccc(C)o2)C[C@@]2(C(=O)OC)C1=C[C@H](C(C)(C)C)O[C@@H]2C,0.05%
15,CC1CCN(S(=O)(=O)c2ccc3[nH]c(=O)ccc3c2)CC1,0.02%
16,CCOC(=O)C1CSCCS(=O)(=O)N1Cc1ccc(Cl)cc1 (stereo not given),-1.82%
17,Cc1cccc(Nc2nc3c(S(=O)(=O)c4ccccc4)nnn3c3ccccc23)c1C,16.5% (active)
18,COc1ccc(C)cc1NC(=O)CSc1ccc(Cl)cc1,-1.28%
19,Nc1nc2c(Br)ccc(Br)c2cc1C(=O)NCCc1ccccc1,3.73%
20,O=S1(=O)c2ccc(Br)cc2-n2nncc2CN1Cc1cccc(Cl)c1,1.6%
21,COc1ccc(CCNC(=O)CSc2nnc3ccc(-c4ccncc4)nn23)cc1,-1.52%
22,COC(=O)Cc1nnn2c1[C@H](C)[C@@H](OC)c1cc(Br)ccc1-2,0.07%
23,Cc1cc(Br)ccc1NC(=O)c1sc2ncn(CC(=O)N3CCN(c4ccccn4)CC3)c(=O)c2c1C,11.3% (active)
24,CCN(CC)S(=O)(=O)c1cc(C(=O)Nc2ccccn2)ccc1C,-1.5%
25,Cc1cc(Br)cn2c(Cc3ccccc3C(F)(F)F)c(-c3ccc(C#N)cc3)nc12,0.29%
26,N#Cc1ccccc1NC(=O)c1cccc(COc2ccc(Cl)cc2Cl)c1,19.9% (active)
27,CCOc1ccccc1C(=O)N1CCC[C@@H]1C(=O)N1CCC[C@H]1C(=O)NCc1ccccc1,2.14%

row,Structure (SMILES),inhibition
1,CCCCOCC1CN(CCCC)S(=O)(=O)c2c(Oc3ccc(F)cc3)cccc2O1 (stereo not given),-0.05%
2,O=C(C(=O)N1CCC(CNS(=O)(=O)Cc2ccccc2)CC1)c1cc2ccccc2o1,0.63%
3,N#Cc1c(N)nc2c3c(sc(=N)c2c1N)NC(=O)CC3c1ccccc1Cl (stereo not given),36.3% (active)
4,COC(=O)[C@]12C[C@H](CC(=O)NCCC(C)C)C(=O)N(CCc3ccc(OC)c(OC)c3)C1=C[C@H](C(C)(C)C)O[C@@H]2C,0.69%
5,O=C(NCCc1ccccn1)c1ccc(COc2ccccc2)o1,-2%
6,COc1ccc(CNS(=O)(=O)c2cc(Br)ccc2Br)cc1,0.06%
7,O=C(Nc1ccn(Cc2ccccc2F)n1)c1ccc(COc2ccc(Cl)cc2Cl)o1,1.3%
8,CC1(C)OC(=O)C2=C(CC(CCc3ccccc3)OC2c2ccc(Cl)cc2)O1 (stereo not given),1.11%
9,COC(=O)Cc1nnn2c1[C@H](C)[C@H](c1ccccc1Br)OCC2,1.33%
10,COCCNC(=S)N(C)[C@H]1C[C@H]2c3[nH]c4ccccc4c3CCN2C[C@H]1[C@H](C)O,-0.82%
11,O=C(Nc1nnc(-c2ccccc2F)s1)c1ccccc1F,13.2% (active)
12,NNc1nc2c(Cl)cccc2s1,-3.22%
13,COC(=O)c1ccc(CN2C(=O)[C@]3(OCCC=C[C@H]3C)c3c(Br)cccc32)cc1,0.64%
14,C=CCN=C1NC(c2ccccc2)C(C(=O)OC)=C(C)N1Cc1ccc(C(F)(F)F)cc1 (stereo not given),-0.19%
15,CC1Cc2cc(/C(O)=C3\C(=O)C(=O)N(CCN4CCOCC4)C3c3ccccc3F)ccc2O1 (stereo not given),13.2% (active)
16,N#Cc1ccccc1Sc1ccccc1C(=O)OCC(=O)NC1CCCCC1,33% (active)
17,Cc1nc(-c2ccccc2)sc1-c1nnc(C2CC2)o1,-1.07%
18,COc1cc(N)c(Cl)cc1C(=O)OCC(=O)c1ccc2c(c1)NC(=O)CO2,-0.01%
19,Nc1ncnc2c1ncn2[C@@H]1O[C@H](C(=O)N[C@@H](CCc2ccccc2)C(=O)N2CCCN(Cc3cccs3)CC2)[C@@H](O)[C@H]1O,0.34%
20,COCc1cc(N2CCN(C(=O)OC(C)(C)C)C[C@@H]2C)ccc1N1CCN(Cc2ccccc2)[C@H](C)C1,0.37%
21,COCCNc1nc(Nc2ccccc2Cl)c2sc(-c3ccccc3)cc2n1,1.58%
22,O=c1[nH]c(-c2ccccc2)cn1C1CCN(Cc2ccc(-c3nc4ccc(F)cc4nc3-c3ccccc3)cc2)CC1,1.31%
23,Cc1ccc(-n2nc(-c3ccco3)cc2C(=O)NCc2cccnc2)cc1,1.7%
24,CCc1ccccc1OCC(=O)Nc1ccc2c(c1)OCCO2,-0.52%
25,COc1cccc(NC(=O)N(C)C[C@@H]2OCc3cn(nn3)CCCC(=O)N([C@@H](C)CO)C[C@H]2C)c1,0.85%
26,Cc1nnc(OCC(=O)NCCC2=CCCCC2)c2ccccc12,-0.11%
27,COc1ccc(C(=O)COC(=O)C(O)c2ccccc2)c(OC)c1 (stereo not given),-2.12%

row,Structure (SMILES),inhibition
1,Cc1ccc2nc(CN(C)C(=O)[C@@H](Cc3ccccc3)NC(=O)[C@H]3O[C@@H](n4ccc(=O)[nH]c4=O)[C@H](O)[C@@H]3O)[nH]c2c1,-1.8%
2,CCN1C(=O)N[C@@H]2C[C@H](C(=O)N3CCCC3)[C@H](C)[C@H](c3ccccc3)C[C@@H]21,-1.63%
3,Cc1nc(-c2ccccc2)sc1-c1nc(-c2ccccc2)ncc1S(=O)(=O)c1ccccc1,10.9% (active)
4,COC(=O)C1=C(C(=O)OC)C2C=C(C(C)C)C1C(=O)C2(C)O (stereo not given),-0.26%
5,CCCCNC(=O)c1c[nH]c2ccc(S(=O)(=O)Nc3ccc(OCC)cc3)cc2c1=O,2.91%
6,CCCCCCNC(=O)CSc1nccn1Cc1ccccc1,0.53%
7,O=S1(=O)c2c(cccc2N2CCCCC2)O[C@H](COCc2ccccc2)CN1C1CC1,-1.69%
8,CN[C@H]1C[C@H]2c3[nH]c4c(-c5ccccc5)cccc4c3CCN2C(=O)[C@H]1[C@H](C)O,-0.87%
9,Cc1ccc(-n2ncc3c2ncn2nc(-c4ccco4)nc32)c(C)c1,1.54%
10,COc1ccc(CCNC(=O)COC(=O)c2cnc(Cl)c(Cl)c2)cc1,-0.95%
11,O=C(O)CCC(=O)Nc1nc2ccc([N+](=O)[O-])cc2s1,9.53% (active)
12,Cc1ccc(-c2cc(C(=O)NCc3cn(C)nc3C)c3cc(Br)ccc3n2)cc1,11.4% (active)
13,Cc1[nH]c2ccccc2c1CC(=O)Nc1ccc(Nc2cccnc2)c(-c2cccc(Cl)c2)c1,0.12%
14,CC(C)(C)c1ccc(S(=O)(=O)NCC2CCN(C(=O)C(=O)c3cc4ccccc4o3)CC2)cc1,-1.81%
15,Fc1cc(F)c2nc(Nc3nc4c(F)cccc4s3)sc2c1,12.7% (active)
16,O=C(COC(=O)c1cccc(Cl)c1Cl)NC1CCCCCC1,-0.6%
17,CCn1c(SCC(=O)Nc2cccc(F)c2)nnc1-c1cc2cc(Br)ccc2o1,24.2% (active)
18,O=C(O)c1ccccc1-c1ccccc1C(=O)Nc1nccs1,1.5%
19,C[C@H](O)[C@@H]1C(=O)N2CCc3c([nH]c4c(-c5ccc6c(c5)OCO6)cccc34)[C@@H]2C[C@@H]1N(C)C(=O)c1ccco1,-1.4%
20,COc1ccc(Cl)cc1NC(=O)CN1CCN(C(=O)N2CCOCC2)CC1,1.73%
21,N#Cc1cccc(C(=O)NCC2CCN(C(=O)C(=O)c3cc4ccccc4o3)CC2)c1,-0.57%
22,CCn1c(CNC(=O)c2ccco2)nnc1SCC(=O)Nc1cccc(F)c1,-1.17%
23,O=C(COC(=O)c1cccc(Br)c1)Nc1cccc2c1C(=O)c1ccccc1C2=O,12% (active)
24,O=S1(=O)c2c(cccc2N2CCCC2)O[C@H](COCc2ccccc2)CN1C1CC1,-1.25%
25,O=C(COC(=O)c1ccccc1Cl)NC1CCCCCCC1,-1.4%
26,O=C(COc1ccc2c3c(c(=O)oc2c1)CCC3)NC1CCCCC1,-0.41%
